Screen size: about 330,000 compounds; about 10,000 (3%) were called active.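 Rule for the calls: active = inhibition of at least 50% at 8 µM in the primary screen; inactive = the rest.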 Shown is part of a subset that was picked to be rich in actives.

For this test, the target named is Protein Mdm4 (Homo sapiens) + E3 ubiquitin-protein ligase Mdm2 (Homo sapiens) (UniProt O15151+Q00987). Nature of the test: disruptors of Mdm2/MdmX RING complex – cell-based, luminescence, split luciferase, SaOS-2, uHTS, primary screen (AID 485346). The note with it: SaOS-2 split-luciferase Mdm2/MdmX complementation, at 8 µM, active compounds read high.
Chain of Protein Mdm4 (Homo sapiens) + E3 ubiquitin-protein ligase Mdm2 (Homo sapiens) (O15151 whole entry, looked up): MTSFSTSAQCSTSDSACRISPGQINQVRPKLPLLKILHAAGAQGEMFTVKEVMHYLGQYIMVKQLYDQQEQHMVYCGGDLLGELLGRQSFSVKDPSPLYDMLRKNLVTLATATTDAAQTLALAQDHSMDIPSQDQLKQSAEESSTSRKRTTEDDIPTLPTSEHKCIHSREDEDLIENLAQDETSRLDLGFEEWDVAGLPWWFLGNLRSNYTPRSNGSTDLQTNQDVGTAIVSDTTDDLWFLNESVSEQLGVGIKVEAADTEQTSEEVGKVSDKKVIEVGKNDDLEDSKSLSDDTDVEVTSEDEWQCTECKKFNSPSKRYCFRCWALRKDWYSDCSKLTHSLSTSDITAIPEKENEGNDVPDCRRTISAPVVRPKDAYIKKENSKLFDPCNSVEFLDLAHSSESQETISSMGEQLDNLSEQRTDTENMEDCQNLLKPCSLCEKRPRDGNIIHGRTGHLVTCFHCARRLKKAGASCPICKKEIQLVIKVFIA
Chain of Protein Mdm4 (Homo sapiens) + E3 ubiquitin-protein ligase Mdm2 (Homo sapiens) (Q00987 whole entry, looked up): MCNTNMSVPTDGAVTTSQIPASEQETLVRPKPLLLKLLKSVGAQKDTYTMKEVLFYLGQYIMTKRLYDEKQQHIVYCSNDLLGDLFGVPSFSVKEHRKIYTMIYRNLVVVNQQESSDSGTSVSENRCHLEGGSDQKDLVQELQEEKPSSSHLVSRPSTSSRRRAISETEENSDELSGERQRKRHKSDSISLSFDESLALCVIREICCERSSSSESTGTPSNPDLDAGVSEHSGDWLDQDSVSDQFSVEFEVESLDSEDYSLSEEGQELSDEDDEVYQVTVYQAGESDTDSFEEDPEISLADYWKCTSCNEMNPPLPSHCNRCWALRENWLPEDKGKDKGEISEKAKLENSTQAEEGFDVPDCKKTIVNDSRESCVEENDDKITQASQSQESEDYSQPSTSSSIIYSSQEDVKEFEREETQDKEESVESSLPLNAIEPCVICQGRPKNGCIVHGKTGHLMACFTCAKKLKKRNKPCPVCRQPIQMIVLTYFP
Consider `O=C(NCc1ccc2c(c1)OCO2)c1c(O)nc2sccn2c1=O`, for which the inhibition was 16.7% (inactive).

`CN(C)CCCSc1ccccc1NC(=O)/C=C/c1ccccc1`: the inhibition is -28.9% (inactive).

As for `COC(=O)C1C(=O)NCC1c1ccc(C)cc1` (stereo not given), the inhibition is 13% (inactive).

For `O=C(/C=C/c1ccc(Cl)c([N+](=O)[O-])c1)c1cccnc1`, the inhibition is 84.3% (active).

For the compound `CCCc1ccc(OCC(=O)NNC(=S)NC(=O)c2ccco2)cc1`, the inhibition was 50% (active).

As for `CC(=O)Nc1ccc(S(=O)(=O)Nc2ccc(N3CCCCC3)cc2)cc1`, the inhibition was 55% (active).

With `Cc1ccc(NC(=S)NC(=O)c2ccc(-c3ccccc3)cc2)cc1`, the inhibition is 12.8% (inactive).

Turning to `O=C(CCN1C(=O)/C(=C/c2cccs2)SC1=S)NNC(=O)c1cccc(O)c1`, the inhibition was -31.2% (inactive).

Regarding `COCCCNc1nc2c(-c3cccc(C(F)(F)F)c3)nnn2c2ccccc12`, the inhibition is 17.3% (inactive).

With `O=C(NCCN1CCOCC1)c1ccc(/C=C2\Sc3ccccc3N(Cc3ccc(F)cc3)C2=O)cc1`, the inhibition was 62.4% (active).

For the compound `Cc1ccc(N(CC(=O)NCC2CCCO2)C(=O)CNS(=O)(=O)c2ccc(Cl)cc2)cc1` (stereo not given), the inhibition is -1.2% (inactive).

Take `CN(C)CCCn1c(=O)n(Cc2ccccc2)c(=O)c2c3c(sc21)CCCCC3`: the inhibition was 61.8% (active).

As to `O=C(COC(=O)/C=C/c1cn(-c2ccccc2)nc1-c1cccnc1)Nc1ccc(Cl)cc1Cl`, the inhibition was 61.3% (active).

As for `CCOc1ccc(-n2c(O)c(/C=N/Nc3nc(C)cc(C)n3)c3ccccc3c2=O)cc1`, the inhibition is 65.3% (active).

As to `CCCN(CCC)c1c([N+](=O)[O-])c(=O)oc2ccccc12`, the inhibition is -1.56% (inactive).

Turning to `COc1ccc(N(C(=O)c2ccc(C)cc2)S(=O)(=O)c2cccs2)cc1`, the inhibition is 17.4% (inactive).

For `COc1ccc(OC)c(C2C3=C(N=c4s/c(=C\c5cccc(O)c5)c(=O)n42)c2ccccc2CC3)c1` (stereo not given), the inhibition was 79.2% (active).

For `CN(C)c1ccc(/C=C/C(=O)c2ccc(O)cc2)cc1[N+](=O)[O-]`, the inhibition was 11.6% (inactive).

Consider `OCC[C@H]1C[C@H](O)[C@@H](O)[C@]2(CCCCO2)O1`, for which the inhibition was -0.668% (inactive).

With `CN(C)c1ccc(C(CNC(=O)c2ccc(F)cc2)c2c[nH]c3ccccc23)cc1` (stereo not given), the inhibition is 3.11% (inactive).

As for `O=C(Nc1cccc(-c2cscn2)c1)C1CCN(Cc2ccsc2)CC1`, the inhibition is 12.7% (inactive).

Regarding `O=C(CCn1c(=S)[nH]c2cc3c(cc2c1=O)OCO3)NCc1ccc(Cl)cc1`, the inhibition was 56.3% (active).

`COc1ccc(CC(=O)N[C@@H]2c3cc(OC)c(OC)cc3C[C@H]2OCc2ccccc2)cc1`: the inhibition is 38.6% (inactive).

For the compound `O=C(CN1CCOCC1)Nc1cccc([N+](=O)[O-])c1`, the inhibition is 14.4% (inactive).

Consider `COc1ccc(CNc2nc(NCc3ccc(OC)cc3)c3ncn(C4CCCC4)c3n2)cc1`, for which the inhibition was 60.8% (active).

As to `Cc1nc(-c2ccc(Cl)cc2)sc1C1(C)CC(c2ccc(Br)cc2)=NO1` (stereo not given), the inhibition is 4.57% (inactive).

For `CN(C)/C=C/c1c(C#N)c(=O)ncn1Cc1ccccc1`, the inhibition is 13.9% (inactive).

Turning to `Cn1c(=O)[nH]c(=O)c2c1nc(NCCCn1ccnc1)n2Cc1cccc(Br)c1`, the inhibition is 34.5% (inactive).

For the compound `Cc1cc(C(=O)N/N=C\C(Br)=C\c2ccccc2)c(C)o1`, the inhibition is -18.5% (inactive).

For `Cc1nonc1OCCn1nnnc1N`, the inhibition was 6.95% (inactive).

Turning to `CCN1CCCC1CNC(=O)c1cc2c(=O)n(C)c3ccccc3c2n1C` (stereo not given), the inhibition is 18.3% (inactive).

On to `Cc1ccc(S(=O)(=O)N(C)CC(=O)NCCc2c[nH]c3ccccc23)cc1`, for which the inhibition was 6.29% (inactive).

Regarding `COc1cccc2[nH]c(C(=O)NCCc3ccccc3)cc12`, the inhibition is -35.8% (inactive).

For `COc1ccc(-c2nnc(SC(C)C(=O)NC3CC3)o2)cc1` (stereo not given), the inhibition was 19.9% (inactive).

With `O=C(CSc1ccccc1)Nc1nnc(/C=C/c2ccccc2)s1`, the inhibition is -2.82% (inactive).

With `CCCCn1c(N)c(N(CCC(C)C)C(=O)COC(=O)c2ccc(CC)cc2)c(=O)[nH]c1=O`, the inhibition is 5.72% (inactive).

As to `CCN(C(=O)CSc1nnnn1-c1ccc(OC)cc1)C1CCS(=O)(=O)C1` (stereo not given), the inhibition was -4.86% (inactive).

Turning to `O=C(NN=C1CCC(=NNC(=O)c2cccnc2)CC1)c1cccnc1`, the inhibition is -0.152% (inactive).

Consider `Cc1cc(C)nc(N/N=C/c2c(C)oc3ccccc23)n1`, for which the inhibition is 33.3% (inactive).

Regarding `Cc1ccc2[nH]c(=O)c(CC(=O)O)c(-c3ccccc3)c2c1`, the inhibition is 22% (inactive).

With `COc1cc(C#Cc2ccc3cc(CCCO)oc(=O)c3c2)cc(OC)c1`, the inhibition was 38.9% (inactive).

As to `Cc1ccc(OCCNC(=O)CN2C(=O)NC3(CCCC3)C2=O)cc1`, the inhibition is 15.5% (inactive).

With `COc1ccccc1C(=O)NCC(=O)NCCSc1ccc(Br)cc1`, the inhibition was 12.7% (inactive).

With `CCCN1CCN(C(=O)CCCNC(=O)c2ccc(Cl)cc2)CC1`, the inhibition is -0.622% (inactive).

`COc1cccc(OCCOc2cccc(/C=N/n3cnnc3)c2)c1`: the inhibition is -7.51% (inactive).

`O=C(CNc1ccccc1N1CCCC1=O)Nc1cc(Cl)ccc1-n1cncn1`: the inhibition is 0.059% (inactive).

As for `O=C(Nc1cccnc1)c1noc2c1CCCCC2`, the inhibition was 3.42% (inactive).

Take `O=S1(=O)CCO[C@H]2Cc3ccccc3[C@H]2N1Cc1ccccc1`: the inhibition was -0.566% (inactive).

For `Brc1ccc(C2=CC(c3ccco3)n3ncnc3N2)cc1` (stereo not given), the inhibition is 11.6% (inactive).

As to `O=C(Nc1ccc2c(c1)OCCO2)c1cnccn1`, the inhibition was -7.26% (inactive).

As to `O=S(=O)(c1ccccc1)N1CCC(c2ccccc2)CC1`, the inhibition was -19.7% (inactive).

As for `Cc1cccc(CS(=O)(=O)c2ncc(Cl)c(C(=O)Nc3ccc(F)cc3)n2)c1`, the inhibition is 82.1% (active).

For `CCN1CCN(c2nc(Nc3cc(OC)ccc3OC)nc(Nc3cc(OC)ccc3OC)n2)CC1`, the inhibition was 56.2% (active).

For the compound `Nc1ccc(C(=O)Nc2ccccc2N)cc1`, the inhibition is 54.8% (active).

Consider `COc1ccc(N2CCC(CNC(=S)Nc3c(C)cccc3C)C2)cc1` (stereo not given), for which the inhibition is 0.075% (inactive).

As for `Cc1ccc(Oc2nc(-c3ccccn3)nc3ccccc23)cc1`, the inhibition is 60.4% (active).

Take `Cc1ccc(C(=O)O)cc1S(=O)(=O)NCC1CCCO1` (stereo not given): the inhibition was -63.3% (inactive).

As for `O=C(Nc1ccc(N2CCN(C(=O)c3cccs3)CC2)cc1)c1cccnc1Cl`, the inhibition is -22.2% (inactive).

Turning to `O=C1C(=O)N(CC2COc3ccccc3O2)c2ccccc21` (stereo not given), the inhibition is 26.1% (inactive).

For `O=C(Nc1cccnc1)c1ccc(Cl)c([N+](=O)[O-])c1`, the inhibition is -11.2% (inactive).

One may read the inhibition as the drop in the measured response relative to a control, in per cent.

The values are drawn from PubChem BioAssay AID485346 (Sanford-Burnham Center for Chemical Genomics, 2010).
